Hits are enriched below; roughly 4.7% of the tested compounds scored in any of these assays.
TRHR agonist – activates the human TRH receptor. P34981. TRHR cells, calcium flux fluo-8, FDSS agonist mode. activation, % at 2 µM. hit rate 0.18% among 360,000. AID 493084
Target sequence (P34981 whole entry, looked up): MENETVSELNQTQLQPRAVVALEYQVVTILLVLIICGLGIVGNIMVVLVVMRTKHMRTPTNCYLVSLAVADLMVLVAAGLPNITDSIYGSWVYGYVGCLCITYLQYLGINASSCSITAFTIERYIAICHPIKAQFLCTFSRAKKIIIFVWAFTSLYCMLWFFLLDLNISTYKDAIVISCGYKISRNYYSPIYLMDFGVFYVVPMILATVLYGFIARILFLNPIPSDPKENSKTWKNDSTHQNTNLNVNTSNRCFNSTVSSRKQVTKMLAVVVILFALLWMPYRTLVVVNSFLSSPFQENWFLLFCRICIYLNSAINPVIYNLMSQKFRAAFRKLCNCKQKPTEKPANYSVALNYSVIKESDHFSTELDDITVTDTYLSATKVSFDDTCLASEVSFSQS
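Read-out: compound-evoked intracellular calcium rise in TRHR cells, fluo-8 dye, kinetic FDSS fluorescence at 1 s/cycle following a 10-cycle baseline. Cells cultured overnight before dye loading (30 min–1.5 h, RT).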
D1 potentiator – enhances dopamine response at the human D1 receptor. HEK293 TREx D1 cells, calcium flux, dopamine EC20 potentiation. potentiation, % at 10 µM. hit rate 0.036% among 360,000; in the data active = potentiation above about 30%
TRHR PAM – allosterically enhances the human TRH receptor | AID 493056 | hit rate 0.66% among 360,000 | P34981 | TRHR cells, fluo-8 calcium fluorescence, EC20 TRH enhancement | enhancement, % at 2 µM; in the data active = enhancement above about 30%
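TRHR-expressing cells loaded with fluo-8 calcium dye were read kinetically (ex 480/em 530) during compound addition, then stimulated with an EC20 of TRH (10 nM final). Enhancement of the Gq-mediated intracellular calcium response was scored.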
D1 agonist – human D1 receptor agonism; P21728; HEK293 T-REx D1 cells, calcium flux, agonist mode; activation, % at 2 µM; hit rate 1% among 360,000; AID 504660
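Inducible HEK293 T-REx D1 cells, force-coupled to calcium signalling, were plated at 4000 cells/well with tetracycline and held overnight at 30 C. After no-wash calcium dye loading, compound-evoked calcium rise over 180 s flagged agonists.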
D1 antag – blocks dopamine activation of the human D1 receptor; P21728; HEK293 TREx D1 cells, calcium flux, dopamine EC80; stronger effect = lower value; activity change, negative = inhibition, % at 10 µM; hit rate 3.2% among 360,000; AID 504652; in the data active = activity change below about -30%
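Allosteric or orthosteric antagonism assessed as attenuation of the calcium response to EC80 dopamine, added 180 s after compound, in induced HEK293 Trex D1 cells loaded with no-wash calcium dye.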
Hits are given with their value; i = inactive; nt = not tested or not shown. Rule as the data show it, unless noted: active = activation above about 30%; inactive = the rest.

SMILES | TRHR agonist | D1 potentiator | TRHR PAM | D1 agonist | D1 antag
N#CCN=C(c1ccccc1)c1ccccc1 | i | i | i | i | -47
O=C(NCCc1ccccc1)c1ccc(CSc2nc3ccncc3n2Cc2cccc(F)c2)cc1 | i | i | i | 59 | -35
CCOc1ccc2nc(/N=C/c3nc(-c4ccc(Br)cc4)oc3O)sc2c1 | i | i | i | 37.1 | i
Cc1csc(CN(C)C(=O)C2CCC(=O)N(CCCc3ccccc3)C2)n1 (stereo not given) | i | i | i | i | -43
Cc1ccc2[nH]c3c(NCc4ccccc4)ncnc3c2c1 | i | i | i | 40 | -51
Cc1c(OCC(=O)NCC2CCC(C(=O)O)CC2)ccc2c(-c3ccccc3)cc(=O)oc12 (stereo not given) | i | i | i | i | i
Cc1c(C(=O)N2CCN(CCc3ccccc3)CC2)oc2ccccc12 | i | i | i | i | -32
COc1ccnc(Oc2cc(Cl)cc(Cl)c2)c1C#N | i | i | i | i | i
Cc1cc(C)c(S(=O)(=O)NCc2nc3nc(C)cc(C)n3n2)c(C)c1 | i | i | i | i | i
CCN1CCc2c(sc(NC(=O)c3ccc(S(=O)(=O)N(C)c4ccccc4)cc3)c2C(=O)NC)C1 | 48 | i | i | 175 | i
O=C(CCc1nc(-c2cccs2)no1)Nc1cccc([N+](=O)[O-])c1 | i | i | i | i | -34
COc1ccccc1/C=C/C=C1\Oc2c(ccc(O)c2CN(C)C)C1=O | i | i | i | 103.3 | i
CCN(C(=O)c1cn(CC)c(=O)c2cc(OC)c(OC)cc12)c1ccccc1F | i | i | i | i | i
Cc1cc(C)c(NC(=O)C2=COCCO2)c(C)c1 | i | i | i | i | -32.6
CN(C)c1ccc(CNCCC(Cc2ccccc2)c2ccco2)cc1 (stereo not given) | i | i | i | 47.5 | i
CCN(CC(=O)Nc1c(F)cccc1F)C(=O)Cc1ccc2c(c1)OCCO2 | i | i | i | i | i
Oc1ccc(N=Nc2ccc3c(c2)OCCO3)c2ncccc12 | i | i | i | 41 | i
COc1ccccc1NC(=O)NNC(=O)c1cc2ccccc2cc1O | i | i | i | i | -34
COC(=O)C(C(=O)OC)C(C(C)C)C(C(=O)OC)C(=O)OC | i | i | 40 | i | i
COc1ccc(C2=NS(=O)(=O)N(C)C(C(=O)Nc3ccc(OC(F)(F)F)cc3)=C2)cc1 | i | i | i | i | -37
O=C(CC(=O)c1ccccc1)Nc1ccc(Cl)cc1 | i | i | i | i | i
COc1ccc(Cl)cc1S(=O)(=O)Nc1cccc(-c2ccc(N3CCOCC3)nn2)c1 | i | i | 32.1 | i | i
COc1ccc(Nc2nc(N)c([N+](=O)[O-])c(N3CCCC3)n2)cc1 | i | i | i | i | i
CCN(CC)c1ccc(NC(=O)COCc2cc(-c3ccc4c(c3)OCO4)on2)c(C)c1 | i | i | i | i | i
CCn1ncc(C2=NOC(C(=O)Nc3cccc(C(C)=O)c3)C2)c1C (stereo not given) | i | i | i | i | -32
SMILES | TRHR agonist | D1 potentiator | TRHR PAM | D1 agonist | D1 antag
CC(C)[C@H](NC(=O)N1CC(=O)Nc2ccccc21)C(=O)N[C@@H](C(=O)O)c1ccccc1 | i | i | i | i | i
COc1ccc(OC)c(Cc2nnc(CCC(=O)N3CCN(C4CCCC4)CC3)o2)c1 | i | i | i | i | i
Cc1ccc(SCCC(=O)OCn2nnc3ccccc3c2=O)cc1 | i | i | i | i | i
Oc1c(Cl)cc(Cl)cc1Sc1cc(Cl)cc(Cl)c1O | i | i | i | i | -56
N#CC(C#N)=C(N)/C(C#N)=C/c1cc(O)c(O)c(O)c1 | i | i | i | 30 | i
N#CCC(=O)N/N=C/c1c(-c2ccccc2)n(-c2ccccc2)c2ccccc12 | i | i | i | i | i
O=C(Nc1ccc(Cl)c(Cl)c1)N1CCC(c2ccccc2)C1 (stereo not given) | i | i | i | i | -43
Cc1ccc(S(=O)(=O)N2CCN(Cc3nnc(-c4c(-c5ccccc5)noc4C)o3)CC2)cc1 | i | nt | i | i | -42
Cc1ccc(N(C)S(=O)(=O)c2ccc(-c3coc(C)n3)cc2)cc1 | i | i | i | i | -39
Cc1ccc(C)c(NC(=O)CN(C)S(=O)(=O)c2cccc3nsnc23)c1 | i | i | i | i | i
Cc1cc([N+](=O)[O-])ccc1NCc1ccccc1 | i | i | i | i | -31.9
Cc1ccccc1N1C(=O)C(Cl)=C(N2CCCCCC2)C1=O | i | i | i | i | i
COc1ccccc1C(=O)N1N=C(c2ccc(NS(C)(=O)=O)cc2)CC1c1cccs1 (stereo not given) | i | i | 34.4 | i | i
COC(=O)c1ccc(CSc2ccc3nnc(-c4ccc(OC)cc4)n3n2)o1 | i | i | i | i | i
COc1cc(/C=C/c2nc3cc(Cl)ccc3c(=O)n2-c2cccc(C(F)(F)F)c2)cc(OC)c1OC | i | i | i | i | i
Cn1c(-c2ccc([N+](=O)[O-])cc2)nc2ccccc21 | i | i | i | i | i
CCCCCCCCC(=O)N/N=C/c1ccccn1 | i | i | i | i | i
O=C(NCC1CCCO1)c1ccc(NC(=O)c2cc(F)c(F)cc2Cl)cc1 (stereo not given) | i | i | 33 | i | i
COCCN(C(=O)C1CC(=O)N(Cc2ccc(C)cc2)C1)c1c(N)n(CC(C)C)c(=O)[nH]c1=O (stereo not given) | i | i | i | i | i
Cc1cc(C)n(-c2nc3ccccc3nc2N2CCCC2)n1 | i | i | i | i | i
CC(C)N1C(=O)N(c2cccc(Cl)c2)C(C)(O)CC1(C)C (stereo not given) | i | i | i | i | i
Cn1c(CC(=O)Nc2ccccc2F)nnc1SCC(=O)Nc1ccccc1Br | i | i | i | i | i
CN1CCN(CCCNC(=O)c2cc3c(=O)n(C)c4ccccc4c3s2)CC1 | i | i | i | i | i
CCOc1ccc(CNC(=O)C2CCCN(S(=O)(=O)N(C)c3ccc(F)cc3)C2)cc1OC (stereo not given) | i | i | i | 34.5 | i
Fc1ccccc1CSc1nnnn1-c1ccc2c(c1)OCO2 | i | i | i | i | -35
SMILES | TRHR agonist | D1 potentiator | TRHR PAM | D1 agonist | D1 antag
COc1ccc(OCC(=O)NC2CC(=O)N(c3cccc(OC)c3)C2)cc1 (stereo not given) | i | i | i | i | nt
Cc1ccc2nc(Nc3nc(=O)c4ccccc4n3C)nc(C)c2c1 | i | i | i | 158 | i
CCCc1ccc(OC(C)C(=O)Nc2sc3c(c2C(=O)OC)CCCCC3)cc1 (stereo not given) | i | i | i | i | i
CCOC(=O)c1ccccc1NC(=O)Cc1c(C(=O)O)c(C)cn1C | i | i | i | i | i
CCOCCCNC(=O)c1cc(Sc2cccc(Cl)c2)nc2ccccc12 | i | i | i | i | -60
CCOc1ccc(N2CC(C(=O)Nc3ccc(S(=O)(=O)Nc4ncccn4)cc3)CC2=O)cc1 (stereo not given) | i | i | 32 | i | nt
